Screening data: PubChem, National Center for Advancing Translational Sciences (NCATS)
Shown are actives, neighbours in structure and some others; about 21% of the full set was active somewhere.
NS1 inh = qHTS Assay for Inhibitors of Influenza NS1 Protein Function; 270,000 compounds, 0.4% hits; Potency, µM (series often up to 46.1 µM); calls by dose curve; further: actives are rising curves; nearly all actives have a fitted effect of over 50% in size
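Read-out: OD600 growth recovery of NS1-expressing budding yeast. Cells grown overnight at 30C in -URA glucose medium, washed, resuspended and diluted 1:100 in 2% galactose assay medium, pH 6.0. Same strain lacking NS1 served as positive control.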
Cycloheximide cs = Cycloheximide Counterscreen for Small Molecule Inhibitors of Shiga Toxin; cell reporter, cycloheximide protein synthesis inhibition counterscreen; max response, %; 300,000 compounds, 12% hits; in the data active means max response mostly above about 13%, no sharp cut-off; inactive means mostly below about 14%; further: read at 38.3 µM for the half of the compounds with a filed dose
Pf growth 96h = Primary qHTS for delayed death inhibitors of the malarial parasite plastid, 96 hour incubation | P. falciparum luciferase reporter growth, 96 h | Potency, µM (highest dose often 28.7 µM), actives largely listed as inhibitors | 320,000 compounds, 6.9% hits | AID 504834, 2011
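Delayed-death screen, second-generation endpoint: infected erythrocytes, 2% hematocrit, 0.05% parasitemia final; 96 hours at 37 C, 5% CO2; luciferase detection reagent; luminescence decrease equals reduced growth.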
Pf growth 48h = Primary qHTS for delayed death inhibitors of the malarial parasite plastid, 48 hour incubation | P. falciparum luciferase growth in erythrocytes, 48 h | Potency, µM (top dose mostly 28.7 µM), hits mostly inhibitors | 310,000 compounds, 5.9% hits | AID 504832, 2011
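Read-out is firefly luciferase luminescence from an integrated reporter in P. falciparum, so falling signal marks reduced parasite growth. Infected erythrocytes were at 2% hematocrit and 0.1% parasitemia (final) in Albumax-supplemented RPMI 1640.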
Shiga toxin inh = A qHTS for Small Molecule Inhibitors of Shiga Toxin. AID 2315, 2010. Vero cells, Shiga toxin protein synthesis inhibition reporter. 290,000 compounds, 9.2% hits. inhibition, % at 38.7 µM; in the data active means inhibition mostly above about 28%, no sharp cut-off; inactive means mostly below about 43%
Giardia FBPA inh = qHTS Assay for Inhibitors of Fructose-1,6-bisphosphate Aldolase from Giardia Lamblia; A8B2U2; 290,000 compounds, 0.71% hits; purified Giardia FBPA; Potency, µM (doses to about 59.6 µM), usual class: inhibitors; further: nearly all actives have a fitted effect of over 55% in size
Target sequence (A8B2U2 whole entry, looked up): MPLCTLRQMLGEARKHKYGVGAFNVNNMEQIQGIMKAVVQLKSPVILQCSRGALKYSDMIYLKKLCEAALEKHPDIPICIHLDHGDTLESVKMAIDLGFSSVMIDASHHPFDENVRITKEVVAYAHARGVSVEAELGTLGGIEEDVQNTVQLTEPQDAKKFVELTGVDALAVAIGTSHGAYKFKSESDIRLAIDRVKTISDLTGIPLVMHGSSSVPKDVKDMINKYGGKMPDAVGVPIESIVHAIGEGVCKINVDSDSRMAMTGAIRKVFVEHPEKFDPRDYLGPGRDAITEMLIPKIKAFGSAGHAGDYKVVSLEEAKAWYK
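40 nM FBPA preincubated 10 min at RT with compound (up to 57.5 uM final), then substrate plus GAPDH/TPI/NAD/arsenate coupling and diaphorase/resazurin added. Fluorescence read after 20 min at RT, 525/598 nm.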
A number is an active result; i = inactive; ? = inconclusive; nt = no result shown; [ ] = dose if it differs, or a comment. Unless noted, the call rests on the fitted dose curve; in most records, active means well fitted curve in the direction sought with a large enough effect; inconclusive means small, poorly fitted or top-dose-only effect, or another doubt; inactive means no such curve, though single readings can be large; an effect the other way counts as inactive or inconclusive.

SMILES	NS1 inh	Cycloheximide cs	Pf growth 96h	Pf growth 48h	Shiga toxin inh	Giardia FBPA inh
CCc1c(C)sc(NC(=O)c2cc(C3CC3)on2)c1C#N	i	i	?	nt	i	i
CC(C)c1nc(NCC2CCCO2)c(C#N)c2c1COC(C)(C)C2 (stereo not given)	i	i	i	13µM	i	i
COc1cc2cnc(-c3ccccc3)c(-c3ccc(C#N)cc3)c2cc1OC	nt	nt	?	2.3µM	nt	nt
COc1cccc(N/C(SCc2ccccc2Cl)=C(/C#N)C(=O)NCc2cccs2)c1	i	i	?	10.4µM	i	i
Cc1ccc(-n2c(C)nc3cc(Cl)ccc3c2=O)nc1	i	28.2	i	i	63.1	i
COc1ccc(S(=O)(=O)N2CCN(C(=O)c3c(C)nn(-c4ccccc4)c3Cl)CC2)cc1	i	i	4.65µM	i	i	i
Cc1cccc(N(C(=O)c2snc(C(N)=O)c2N)C(C(=O)NCc2ccccc2)c2ccncc2)c1 (stereo not given)	i	i	i	?	i	i
CCc1ccc(NC(=O)[C@H](Cc2ccccc2)NC(=O)C2CCN(C(=O)[C@@H](N)CC(C)C)CC2)cc1	i	i	?	?	i	i
Cc1ccc(S(=O)(=O)N2CCCCC2)cc1NC(=O)COc1ccccc1F	nt	i	i	i	i	i
CCOC(=O)CSC1=Nc2ccccc2C2=NC(CC(=O)NCc3cccs3)C(=O)N12 (stereo not given)	?	i	?	10.4µM	i	i
O=C(O)Cc1ccc(C(=O)c2ccccc2)s1	i	i	i	nt	i	i
CCCCc1ncc(CN2CCC(n3nccc3NC(=O)c3ccccc3Cl)CC2)[nH]1	i	i	?	i	i	nt
CCN(CC)CCNC(=O)c1ccc(NC(=O)c2ccc(S(=O)(=O)N3CCCCCC3)cc2)cc1	nt	nt	?	1.65µM	nt	nt
Cc1ccc(C(=O)N/C(=C/C=C\c2ccccc2)C(=O)NCc2ccco2)cc1	?	17.3	i	i	i	i
O=C(N/N=C\c1ccc([N+](=O)[O-])o1)c1cncc(Br)c1	i	i	?	?	i	?
Cc1cccc(C)c1NC(=O)c1cccc2c1C(=O)N(C1CCCCC1)C2	i	i	11.7µM	10.4µM	i	i
FC(F)(F)c1ccccc1CNCc1ccncc1	i	i	i	i	nt	?
CC(=O)c1ccc(N2CCN(C(=O)c3ccc4c(Cl)c5c(nc4c3)CCCC5)CC2)cc1	i	i	?	?	i	i
COc1ccc(OCC#CCN2CCNCC2)cc1	i	i	1.85µM	i	i	?
Cn1nccc1C(=O)N/N=C/c1c(O)ccc2ccccc12	i	28.0	10.4µM	2.62µM	46.9	?
COCCn1c(SCC(=O)NCCc2ccccc2)nnc1-c1ccco1	i	i	i[5.75 µM]	i	i	i
N#CCSc1nc2c(cc1C#N)CCCCCC2	i	i	i	i	i	i
COc1ccc(-c2[nH]c(-c3cc(OC)c4c(c3)OCO4)nc2-c2ccccc2)cc1	i	i	?	4.15µM	i	i
O=C(N/N=C/c1ccccn1)c1ccc(Br)o1	i	19	?	?	44	i
COc1ccc(CNC(=O)[C@H](C)NC(=O)[C@@H]2Cc3ccccc3CN2)cc1	i	i	i	i	i	?
SMILES	NS1 inh	Cycloheximide cs	Pf growth 96h	Pf growth 48h	Shiga toxin inh	Giardia FBPA inh
CN(C)c1ccc(/C=C2\CCCc3c2nc2ccccc2c3C(=O)O)cc1	i	45	i	i	118	nt
CCOc1ccccc1-c1nc(-c2ccc(C)nc2OC)no1	i	44	i	i	92	i
Cc1ccc(C(=O)N/N=C/c2c(O)ccc3ccccc23)cn1	i	i	i	3.7µM	i	i
O=C(O)C1C2CCC(C2)C1C(=O)Nc1cc(F)ccc1F (stereo not given)	i	i	nt	i	i	i
O=C(N/N=C/c1cccnc1)c1cc(Br)ccc1O	i	26	i	i	53	i
CCN(CC(=O)Nc1ccc(NC(C)=O)cc1)C(=O)c1ccc(=O)n(C)n1	nt	nt	i	i	nt	nt
Cc1ccc(OCCn2cc(/C=C(\C#N)C(=O)NCC3CCCO3)c3ccccc32)cc1C (stereo not given)	i	i	?	?	i	i
O=C(COC(=O)c1ccccc1Nc1ccccc1)NCc1ccccc1Cl	i	i	13.1µM	i	i	i
